Values joined by “and” are separate entries in the source; they are usually repeats but may differ in a detail not shown here. Equal entries are not always repeated. Inconclusive results are not listed. Where a structure was tested more than once in an assay, its records may differ in their call. Active and inactive are the calls of the source. Rule for the calls, unless noted: active = hit-call score of the fitted dose curve at least 0.9, where 1 is the maximum; inconclusive = response in the unintended direction; inactive = score below 0.9.
Tests used:
[1] = ATG_TCF_b_cat_CIS: Attagene CIS-FACTORIAL HepG2 Assay for human T-Cell-Factor with beta-catenin (TCF/b-cat) (AID 2282965; active = hit-call score of the fitted dose curve at least 0.9, where 1 is the maximum; inactive = score below 0.9); conditions: HepG2 TCF/beta-catenin cis-reporter transcription, actives raise or lower the signal
Summary of the method: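 Measured: reporter mRNA in HepG2 transiently transfected with cis-promoter reporter units, 24 h after chemical addition. Fitting was bidirectional, DMSO as negative control.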

[2] = ATG_TAL_CIS: Attagene CIS-FACTORIAL HepG2 Assay for human TAL Basal Promoter (AID 2282966; active = hit-call score of the fitted dose curve at least 0.9, where 1 is the maximum; inactive = score below 0.9;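 note: background control endpoint measuring basal TAL promoter reporter mRNA not a specific factor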); conditions: HepG2 Attagene cis-factorial TAL promoter reporter; actives raise or lower the signal
Summary of the method: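 In this cell-based multiplex, HepG2 liver cells bearing cis-promoter reporter constructs are dosed for 24 hours. Total RNA is reverse-transcribed and amplified, labelled fragments are sized by capillary electrophoresis, and signal changes are fitted bidirectionally versus DMSO.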

[3] = ATG_TGFb_CIS: Attagene CIS-FACTORIAL HepG2 Assay for human Transforming Growth Factor (TGF) (AID 2282967; active = hit-call score of the fitted dose curve at least 0.9, where 1 is the maximum; inactive = score below 0.9); conditions: HepG2 Attagene CIS TGFb reporter, mRNA transcription; actives raise or lower the signal
Summary of the method: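 HepG2 cells transiently transfected with cis-promoter-driven multiple reporter units measure endogenous TF activity; reporter mRNA quantified at 24 h by RT-PCR, FAM labeling, HpaI digestion and capillary electrophoresis. Bidirectional fit vs DMSO.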

[4] = ATG_VDRE_CIS: Attagene CIS-FACTORIAL HepG2 Assay for human Vitamin D Receptor Element (VDRE) (AID 2282968; active = hit-call score of the fitted dose curve at least 0.9, where 1 is the maximum; inactive = score below 0.9); conditions: HepG2 VDRE cis-reporter transcription, actives raise or lower the signal
Summary of the method: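 In transiently transfected HepG2 liver cells, gain or loss of reporter mRNA after 24 h exposure is scored relative to DMSO, using fluorescence detection by capillary electrophoresis of RT-PCR products.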

[5] = target: Nuclear receptor subfamily 1 group I member 3 (Homo sapiens) (UniProt Q14994); assay: ATG_CAR_TRANS: Attagene TRANS-FACTORIAL HepG2 Assay for human Constitutive Androstane Receptor (CAR) (AID 2282969); conditions: HepG2 Attagene TRANS-FACTORIAL CAR reporter;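 note: activators raise reporter mRNA above DMSO so AC50 marks induction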
Sequence of Nuclear receptor subfamily 1 group I member 3 (Homo sapiens) (Q14994 whole entry, looked up, the tested form may be a part): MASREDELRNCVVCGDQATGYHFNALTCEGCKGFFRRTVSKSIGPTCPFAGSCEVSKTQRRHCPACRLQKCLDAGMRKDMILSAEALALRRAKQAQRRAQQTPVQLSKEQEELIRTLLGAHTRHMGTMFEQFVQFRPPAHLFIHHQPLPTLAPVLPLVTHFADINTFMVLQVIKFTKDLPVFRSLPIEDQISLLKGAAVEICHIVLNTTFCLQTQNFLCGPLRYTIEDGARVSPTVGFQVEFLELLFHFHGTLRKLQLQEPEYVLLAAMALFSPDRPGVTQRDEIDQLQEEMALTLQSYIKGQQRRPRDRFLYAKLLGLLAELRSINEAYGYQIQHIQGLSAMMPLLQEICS
Summary of the method: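 Readout is reporter mRNA induction, quantified by fluorescent primer extension and capillary electrophoresis after RT-PCR. Cells were HepG2 transiently carrying chimeric NR-Gal4 constructs with GAL4-UAS reporters, treated for 24 h; activity scored upward from DMSO.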

[6] = target: Estrogen receptor (Homo sapiens) (UniProt P03372); assay: ATG_ERa_TRANS: Attagene TRANS-FACTORIAL HepG2 Assay for human Estrogen Receptor alpha (ERa) (AID 2282970); conditions: HepG2 Attagene TRANS ERa GAL4 reporter, mRNA
Sequence of Estrogen receptor (Homo sapiens) (P03372 whole entry, looked up, the tested form may be a part): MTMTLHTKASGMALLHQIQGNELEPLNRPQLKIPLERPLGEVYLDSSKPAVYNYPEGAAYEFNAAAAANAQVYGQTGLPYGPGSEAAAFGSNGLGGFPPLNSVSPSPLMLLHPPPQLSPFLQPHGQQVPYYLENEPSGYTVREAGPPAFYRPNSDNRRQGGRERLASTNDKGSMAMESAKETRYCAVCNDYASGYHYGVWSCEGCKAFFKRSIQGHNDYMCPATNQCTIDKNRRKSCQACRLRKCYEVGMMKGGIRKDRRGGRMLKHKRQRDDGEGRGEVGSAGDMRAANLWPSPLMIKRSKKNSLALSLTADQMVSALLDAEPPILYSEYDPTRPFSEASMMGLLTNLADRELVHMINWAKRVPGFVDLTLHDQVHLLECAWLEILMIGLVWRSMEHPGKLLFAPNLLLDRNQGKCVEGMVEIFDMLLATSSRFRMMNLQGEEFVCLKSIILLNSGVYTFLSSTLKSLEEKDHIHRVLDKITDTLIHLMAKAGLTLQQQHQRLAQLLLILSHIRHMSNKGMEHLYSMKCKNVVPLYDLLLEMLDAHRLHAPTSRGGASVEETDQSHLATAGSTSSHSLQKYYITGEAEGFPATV
Summary of the method: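 After 24 h of compound treatment, RNA from HepG2 cells bearing transfected GAL4-UAS reporter constructs is converted to cDNA, amplified and fluorescently labelled. Capillary electrophoresis resolves the ERa-linked reporter; DMSO serves as negative control.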

[7] = target: Steroid hormone receptor ERR1 (Homo sapiens) (UniProt P11474); assay: ATG_ERRa_TRANS: Attagene TRANS-FACTORIAL HepG2 Assay for human Estrogen-Related Receptor alpha (ERRa) (AID 2282971); conditions: HepG2 Attagene TRANS reporter, ERRa transactivation
Sequence of Steroid hormone receptor ERR1 (Homo sapiens) (P11474 whole entry, looked up, the tested form may be a part): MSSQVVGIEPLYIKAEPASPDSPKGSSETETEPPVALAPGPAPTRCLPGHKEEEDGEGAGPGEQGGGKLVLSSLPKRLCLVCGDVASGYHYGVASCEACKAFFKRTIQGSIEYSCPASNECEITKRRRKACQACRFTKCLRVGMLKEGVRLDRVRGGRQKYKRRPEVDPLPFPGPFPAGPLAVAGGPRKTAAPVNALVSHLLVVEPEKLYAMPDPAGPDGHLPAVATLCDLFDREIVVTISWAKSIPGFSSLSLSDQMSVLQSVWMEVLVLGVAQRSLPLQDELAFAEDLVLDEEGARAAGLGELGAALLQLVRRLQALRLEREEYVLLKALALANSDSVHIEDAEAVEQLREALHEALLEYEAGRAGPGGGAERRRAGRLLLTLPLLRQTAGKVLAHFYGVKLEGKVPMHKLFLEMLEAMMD
Summary of the method: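 Transfected HepG2, 24 h dosing, ERRa-Gal4 chimera driving GAL4-UAS reporter. Readout: reporter mRNA via RT-PCR plus capillary electrophoresis (fluorescence). Positive direction vs DMSO control.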

[8] = target: X-box-binding protein 1 (Homo sapiens) (UniProt P17861); assay: ATG_Xbp1_CIS: Attagene CIS-FACTORIAL HepG2 Assay for human X-box Binding Protein 1 (XBP1) (AID 2282972; active = hit-call score of the fitted dose curve at least 0.9, where 1 is the maximum; inactive = score below 0.9); conditions: HepG2 XBP1 cis-element reporter, Attagene multiplex; actives raise or lower the signal
Sequence of X-box-binding protein 1 (Homo sapiens) (P17861 whole entry, looked up): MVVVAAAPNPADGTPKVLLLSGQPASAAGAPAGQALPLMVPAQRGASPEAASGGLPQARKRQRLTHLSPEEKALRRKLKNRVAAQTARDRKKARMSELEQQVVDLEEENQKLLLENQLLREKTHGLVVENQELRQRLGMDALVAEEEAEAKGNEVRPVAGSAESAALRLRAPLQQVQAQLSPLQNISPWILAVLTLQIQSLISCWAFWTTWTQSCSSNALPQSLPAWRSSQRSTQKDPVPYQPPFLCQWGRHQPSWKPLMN
Summary of the method: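 HepG2 cells transiently transfected with cis-regulated multiple reporter transcription units; endogenous transcription factor activity measured 24 hours after chemical dosing. Reporter mRNA quantified by RT-PCR, 6-FAM primer extension, HpaI digestion and capillary electrophoresis; bidirectional fitting versus DMSO.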

[9] = ATG_M_19_TRANS: Attagene TRANS-FACTORIAL HepG2 Assay for M19 Transcription Factor (Internal Marker) (AID 2282974); conditions: HepG2 Attagene TRANS-FACTORIAL M19 internal marker reporter
Summary of the method: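 Transfected HepG2 (GAL4-UAS MRTUs), 24 h compound, TriZol RNA, DNase-treated RT, reporter PCR, FAM label, HpaI digest, CE fluorescence; gain vs DMSO.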

[10] = ATG_GAL4_TRANS: Attagene TRANS-FACTORIAL HepG2 Assay for GAL4 (Internal Marker) (AID 2282976); conditions: HepG2 Attagene TRANS GAL4 internal marker reporter
Summary of the method: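 RT-PCR/capillary electrophoresis readout of reporter mRNA. HepG2, transient MRTU transfection (GAL4-UAS reporters), 24 h compound exposure. Background-control endpoint, positive direction vs DMSO baseline.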

[11] = target: Estrogen-related receptor gamma (Homo sapiens) (UniProt P62508); assay: ATG_ERRg_TRANS: Attagene TRANS-FACTORIAL HepG2 Assay for human Estrogen-Related Receptor gamma (ERRg) (AID 2282977); conditions: HepG2 Attagene TRANS reporter, ERRg transactivation;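 note: hits increase reporter signal over DMSO so potencies reflect activators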
Sequence of Estrogen-related receptor gamma (Homo sapiens) (P62508 whole entry, looked up, the tested form may be a part): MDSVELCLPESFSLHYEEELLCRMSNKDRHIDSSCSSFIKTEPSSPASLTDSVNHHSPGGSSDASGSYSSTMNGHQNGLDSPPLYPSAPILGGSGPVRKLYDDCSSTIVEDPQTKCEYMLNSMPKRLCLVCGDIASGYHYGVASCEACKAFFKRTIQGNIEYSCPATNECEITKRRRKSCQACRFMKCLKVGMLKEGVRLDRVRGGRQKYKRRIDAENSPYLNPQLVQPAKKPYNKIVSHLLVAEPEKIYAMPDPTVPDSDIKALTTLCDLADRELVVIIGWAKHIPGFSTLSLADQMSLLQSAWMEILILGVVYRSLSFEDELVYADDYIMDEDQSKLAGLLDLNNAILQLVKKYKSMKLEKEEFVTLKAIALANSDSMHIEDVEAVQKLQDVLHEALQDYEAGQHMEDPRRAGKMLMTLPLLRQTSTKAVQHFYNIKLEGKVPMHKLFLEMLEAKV
Summary of the method: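 Transient HepG2 transfectants, 24 h compound exposure, GAL4-UAS reporter mRNA by RT-PCR/6-FAM labelling/capillary electrophoresis; positive direction vs DMSO.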

[12] = target: Glucocorticoid receptor (Homo sapiens) (UniProt P04150); assay: ATG_GR_TRANS: Attagene TRANS-FACTORIAL HepG2 Assay for human Glucocorticoid Receptor (GR) (AID 2282978); conditions: HepG2 Attagene TRANS GR reporter, mRNA transcription;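 note: activators score as hits since higher reporter transcript over DMSO is fitted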
Sequence of Glucocorticoid receptor (Homo sapiens) (P04150 whole entry, looked up): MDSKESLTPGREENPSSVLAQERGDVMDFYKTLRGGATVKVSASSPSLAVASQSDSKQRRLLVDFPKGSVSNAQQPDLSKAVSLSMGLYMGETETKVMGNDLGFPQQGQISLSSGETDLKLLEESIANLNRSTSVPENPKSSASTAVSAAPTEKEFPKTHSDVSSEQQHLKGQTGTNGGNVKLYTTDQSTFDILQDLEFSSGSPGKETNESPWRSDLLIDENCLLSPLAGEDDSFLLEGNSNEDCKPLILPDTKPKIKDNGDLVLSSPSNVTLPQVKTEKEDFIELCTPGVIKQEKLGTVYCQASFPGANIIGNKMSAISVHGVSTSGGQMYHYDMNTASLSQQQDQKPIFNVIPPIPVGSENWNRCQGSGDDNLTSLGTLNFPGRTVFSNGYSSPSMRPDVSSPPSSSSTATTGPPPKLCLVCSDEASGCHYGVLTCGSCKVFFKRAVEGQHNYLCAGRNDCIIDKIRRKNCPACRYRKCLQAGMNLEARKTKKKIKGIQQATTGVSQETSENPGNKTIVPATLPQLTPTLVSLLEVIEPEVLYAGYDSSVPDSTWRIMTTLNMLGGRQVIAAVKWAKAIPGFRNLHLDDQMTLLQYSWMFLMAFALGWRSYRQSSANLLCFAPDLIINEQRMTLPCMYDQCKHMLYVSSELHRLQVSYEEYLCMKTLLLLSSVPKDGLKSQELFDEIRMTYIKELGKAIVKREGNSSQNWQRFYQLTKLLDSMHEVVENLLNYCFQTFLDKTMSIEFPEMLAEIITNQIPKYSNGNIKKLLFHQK
Summary of the method: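 After 24 h incubation with test chemical, transfected HepG2 cells were lysed for RNA; reporter cDNA was amplified, FAM-labelled, HpaI-digested and sized on a capillary analyser. Signal gain relative to DMSO was scored.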

[13] = target: Bile acid receptor (Homo sapiens) (UniProt Q96RI1); assay: ATG_FXR_TRANS: Attagene TRANS-FACTORIAL HepG2 Assay for Farnesoid X Receptor (FXR) (AID 2282979); conditions: HepG2 Attagene TRANS FXR-GAL4 reporter transcription;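 note: hits raise reporter mRNA above DMSO so AC50 marks FXR activation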
Sequence of Bile acid receptor (Homo sapiens) (Q96RI1 whole entry, looked up, the tested form may be a part): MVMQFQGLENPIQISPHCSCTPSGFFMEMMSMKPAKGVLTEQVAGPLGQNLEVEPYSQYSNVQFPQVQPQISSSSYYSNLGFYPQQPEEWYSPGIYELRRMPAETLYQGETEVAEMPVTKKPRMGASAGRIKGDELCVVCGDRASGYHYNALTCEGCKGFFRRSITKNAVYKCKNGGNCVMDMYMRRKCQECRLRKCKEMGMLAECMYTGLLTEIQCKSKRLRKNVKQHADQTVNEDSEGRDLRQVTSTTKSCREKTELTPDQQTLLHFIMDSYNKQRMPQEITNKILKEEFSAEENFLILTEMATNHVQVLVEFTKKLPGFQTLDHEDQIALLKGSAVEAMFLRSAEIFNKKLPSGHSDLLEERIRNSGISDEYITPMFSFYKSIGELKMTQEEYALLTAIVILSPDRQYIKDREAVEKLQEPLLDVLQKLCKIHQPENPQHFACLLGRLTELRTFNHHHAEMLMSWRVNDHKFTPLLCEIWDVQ
Summary of the method: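 Read-out: fluorescent reporter transcripts quantified by capillary electrophoresis after RT-PCR of total RNA. Source cells were HepG2 transiently carrying chimeric NR-GAL4 plus GAL4-UAS reporter units, dosed 24 h. Activity fitted upward relative to DMSO baseline.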

[14] = target: Oxysterols receptor LXR-alpha (Homo sapiens) (UniProt Q13133); assay: ATG_LXRa_TRANS: Attagene TRANS-FACTORIAL HepG2 Assay for human Liver X Receptor alpha (LXRa) (AID 2282980); conditions: HepG2 Attagene TRANS reporter, LXRa transactivation
Summary of the method: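 Read-out: reporter transcript levels by RT-PCR plus capillary electrophoresis, fluorescence intensity. Transiently transfected HepG2, exogenous NR-GAL4 chimera, GAL4-UAS reporters; 24 h compound exposure. Activity = increase over DMSO negative control.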

[15] = target: Oxysterols receptor LXR-beta (Homo sapiens) (UniProt P55055); assay: ATG_LXRb_TRANS: Attagene TRANS-FACTORIAL HepG2 Assay for human Liver X Receptor beta (LXRb) (AID 2282981); conditions: HepG2 Attagene TRANS GAL4-LXRb reporter, mRNA
Sequence of Oxysterols receptor LXR-beta (Homo sapiens) (P55055 whole entry, looked up, the tested form may be a part): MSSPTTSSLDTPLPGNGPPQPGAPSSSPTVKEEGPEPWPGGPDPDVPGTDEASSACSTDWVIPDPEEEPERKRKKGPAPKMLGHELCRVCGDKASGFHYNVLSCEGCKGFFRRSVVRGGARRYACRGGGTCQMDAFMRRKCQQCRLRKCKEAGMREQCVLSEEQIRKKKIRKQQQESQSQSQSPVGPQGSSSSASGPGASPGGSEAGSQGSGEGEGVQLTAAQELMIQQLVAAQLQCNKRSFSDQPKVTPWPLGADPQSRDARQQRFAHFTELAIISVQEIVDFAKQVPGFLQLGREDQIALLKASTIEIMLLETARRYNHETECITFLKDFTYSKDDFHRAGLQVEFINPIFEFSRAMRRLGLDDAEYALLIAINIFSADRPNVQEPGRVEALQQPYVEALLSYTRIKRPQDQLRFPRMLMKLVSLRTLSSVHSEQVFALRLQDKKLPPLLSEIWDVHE
Summary of the method: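 Cells: HepG2, transiently transfected with GAL4-UAS reporter units plus LXRb-Gal4 fusion. Treatment: 24 h. Detection: reporter mRNA by RT-PCR, 6-FAM labelling, HpaI digestion, capillary electrophoresis.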

[16] = target: Hepatocyte nuclear factor 4-alpha (Homo sapiens) (UniProt P41235); assay: ATG_HNF4a_TRANS: Attagene TRANS-FACTORIAL HepG2 Assay for human Hepatocyte Nuclear Factor 4 alpha (HNF4a) (AID 2282982); conditions: HepG2 HNF4a transactivation reporter, mRNA readout
Sequence of Hepatocyte nuclear factor 4-alpha (Homo sapiens) (P41235 whole entry, looked up): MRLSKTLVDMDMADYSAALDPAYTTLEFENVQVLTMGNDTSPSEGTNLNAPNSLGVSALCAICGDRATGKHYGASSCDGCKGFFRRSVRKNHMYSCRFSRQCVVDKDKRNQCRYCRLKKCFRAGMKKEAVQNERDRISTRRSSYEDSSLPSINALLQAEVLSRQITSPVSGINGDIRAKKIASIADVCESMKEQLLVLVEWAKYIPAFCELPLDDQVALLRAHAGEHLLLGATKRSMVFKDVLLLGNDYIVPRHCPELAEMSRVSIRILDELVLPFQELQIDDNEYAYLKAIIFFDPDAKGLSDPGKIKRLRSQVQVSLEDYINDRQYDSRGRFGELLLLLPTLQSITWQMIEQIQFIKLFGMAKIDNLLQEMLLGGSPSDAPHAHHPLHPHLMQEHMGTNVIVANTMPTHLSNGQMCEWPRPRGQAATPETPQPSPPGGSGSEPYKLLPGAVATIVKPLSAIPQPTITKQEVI
Summary of the method: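 Transfected HepG2 reporter cells are dosed for 24 h; reporter RNA is reverse-transcribed, amplified, fluorescently labelled and HpaI-digested before CE sizing. Positive-direction fit against DMSO.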

[17] = ATG_M_06_TRANS: Attagene TRANS-FACTORIAL HepG2 Assay for M06 Transcription Factor (Internal Marker) (AID 2282983); conditions: HepG2 Attagene TRANS M06 internal marker reporter
Summary of the method: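 After a 24 h chemical treatment of transfected HepG2, RNA underwent DNase I treatment, reverse transcription and reporter-specific PCR; labelled, HpaI-digested products were sized by capillary electrophoresis. Signal increase relative to DMSO defined activity.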

[18] = ATG_M_32_TRANS: Attagene TRANS-FACTORIAL HepG2 Assay for M32 Transcription Factor (Internal Marker) (AID 2282984); conditions: HepG2 Attagene TRANS M32 internal marker reporter;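 note: transcript level of a background control reporter unit measured by RT-PCR and capillary electrophoresis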
Summary of the method: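 Using transiently transfected HepG2 cells exposed to test chemicals for 24 h, reporter transcripts are converted to labelled cDNA fragments and quantified by capillary electrophoresis. DMSO defines the activity baseline.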

[19] = target: Nuclear receptor subfamily 4 group A member 2 (Homo sapiens) (UniProt P43354); assay: ATG_NURR1_TRANS: Attagene TRANS-FACTORIAL HepG2 Assay for human Nuclear Receptor Related Protein 1 (NURR1) (AID 2282985); conditions: HepG2 Attagene TRANS reporter, mRNA readout
Sequence of Nuclear receptor subfamily 4 group A member 2 (Homo sapiens) (P43354 whole entry, looked up): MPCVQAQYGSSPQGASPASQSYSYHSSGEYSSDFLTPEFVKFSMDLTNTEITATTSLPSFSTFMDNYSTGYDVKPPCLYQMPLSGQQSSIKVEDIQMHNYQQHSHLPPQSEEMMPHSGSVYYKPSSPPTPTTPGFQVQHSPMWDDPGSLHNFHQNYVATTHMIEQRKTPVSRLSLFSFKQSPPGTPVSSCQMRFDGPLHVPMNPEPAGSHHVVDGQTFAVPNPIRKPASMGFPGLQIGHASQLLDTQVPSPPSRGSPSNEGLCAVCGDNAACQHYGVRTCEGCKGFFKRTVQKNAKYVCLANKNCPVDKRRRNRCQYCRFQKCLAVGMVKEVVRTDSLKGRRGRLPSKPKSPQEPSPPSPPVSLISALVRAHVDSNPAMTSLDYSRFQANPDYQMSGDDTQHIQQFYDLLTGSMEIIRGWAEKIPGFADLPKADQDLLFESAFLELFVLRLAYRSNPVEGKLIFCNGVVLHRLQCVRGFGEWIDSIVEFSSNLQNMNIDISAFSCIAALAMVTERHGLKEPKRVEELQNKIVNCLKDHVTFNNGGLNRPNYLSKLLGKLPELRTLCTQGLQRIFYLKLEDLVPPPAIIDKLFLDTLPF
Summary of the method: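 Cells: HepG2, transiently transfected. Exposure: 24 h. Detection: fluorescence of labelled RT-PCR products separated by capillary electrophoresis; upward fit versus DMSO.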

[20] = target: Transcriptional activator Myb (Homo sapiens) (UniProt P10242); assay: ATG_Myb_CIS: Attagene CIS-FACTORIAL HepG2 Assay for human Myeloblastosis (Myb) Proto-Oncogene Transcription Factor (AID 2282986; active = hit-call score of the fitted dose curve at least 0.9, where 1 is the maximum; inactive = score below 0.9); conditions: HepG2 Attagene CIS-FACTORIAL Myb reporter transcription; actives raise or lower the signal
Summary of the method: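 After 24 h of compound dosing, total RNA from transfected HepG2 cells is reverse-transcribed and the reporter sequences amplified, labeled and separated by capillary electrophoresis. Values come from bidirectional fitting against DMSO.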

Measured: AC50

COc1ccc(C(c2ccc(OC)cc2)C(Cl)(Cl)Cl)cc1
inactive: [1] | [2] | [3] | [4] | [5] | [6] | [7] | [8] | [9] | [10] | [11] | [12] | [13] | [14] | [15] | [16] | [17] | [18] | [19]
active: [4] 4.94 µM and 16.3 µM and 11.9 µM | [6] 1.53 µM [middle of 4 runs] | [8] 28.3 µM | [13] 26.5 µM

COC(=O)C=C(C)OP(=O)(OC)OC
not listed: [10] | [14] | [17]
inactive: all other assays above

CC(C)(C)c1ccc(CSc2cnn(C(C)(C)C)c(=O)c2Cl)cc1
active: [4] 574 nM | [6] 26.5 µM
not listed: [9] | [13] | [20]
inactive: all other assays above

CC(C)Oc1cc(-n2nc(C(C)(C)C)oc2=O)c(Cl)cc1Cl
active: [4] 667 nM
not listed: [7] | [11] | [14] | [20]
inactive: all other assays above
